Where “and” joins values, the source holds several entries; their conditions need not be identical. Identical values can stand only once. Screen size: about 5,500 compounds; about 2,000 (36%) were called active. Not shown: some 18% with an inconclusive outcome. No stated cut-off is given here; in the data, active means normalized growth mostly below about 0.91 (no sharp cut-off); inconclusive means no clear call, values can overlap the other calls; inactive means mostly above about 0.92. This is one part of the list.
Test: chemical genetic growth profiling, strain panel (AID 1159580);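 further: tested at 20 µM; growth read once vehicle control cultures reached saturation at 30 °C; 1 = growth at the plate median or of vehicle wells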
Details: S. cerevisiae deletion strains, growth OD

Measured: normalized growth

COC(=O)c1c(C)cc(OC)cc1O
inactive: locus YAL013W, strain DEP1, stronger effect = lower value 1.02 | locus YAL021C, strain ccr4, stronger effect = lower value 1.02 | locus YAL026C, strain drs2, stronger effect = lower value 0.984 | locus YAL030W, strain snc1, stronger effect = lower value 0.971 | locus YBL061C, strain skt5, stronger effect = lower value 0.988 | locus YBR009C, strain hhf1, stronger effect = lower value 0.978 | locus YBR021W, strain FUR4, stronger effect = lower value 1.02 | locus YBR023C, strain chs3, stronger effect = lower value 0.973 | locus YBR171W, strain sec66, stronger effect = lower value 0.961 | locus YBR229C, strain ROT2, stronger effect = lower value 0.996 | locus YBR231C, strain swc5, stronger effect = lower value 0.978 | locus YBR279W, strain paf1, stronger effect = lower value 0.988 | locus YCL011C, strain gbp2, stronger effect = lower value 0.969 | locus YCL016C, strain dcc1, stronger effect = lower value 0.966 | locus YCL029C, strain bik1, stronger effect = lower value 0.976 | locus YCL069W, strain vba3, stronger effect = lower value 0.989 | locus YCR088W, strain abp1, stronger effect = lower value 0.971 | locus YDL005C, strain med2, stronger effect = lower value 0.985 | locus YDL035C, strain GPR1, stronger effect = lower value 1 | locus YDL040C, strain nat1, stronger effect = lower value 0.98 | locus YDL074C, strain BRE1, stronger effect = lower value 1.02 | locus YDL101C, strain DUN1, stronger effect = lower value 1 | locus YDL134C, strain PPH21, stronger effect = lower value 1 | locus YDL185W, strain tfp1, stronger effect = lower value 0.987 | locus YDL192W, strain arf1, stronger effect = lower value 0.985 | locus YDR001C, strain nth1, stronger effect = lower value 0.983 | locus YDR069C, strain doa4, stronger effect = lower value 0.98 | locus YDR101C, strain arx1, stronger effect = lower value 0.954 | locus YDR137W, strain rgp1, stronger effect = lower value 1.01 | locus YDR150W, strain NUM1, stronger effect = lower value 0.989 | locus YDR159W, strain sac3, stronger effect = lower value 0.953 | locus YDR162C, strain NBP2, stronger effect = lower value 0.997 | locus YDR195W, strain ref2 1.03 | locus YDR297W, strain sur2, stronger effect = lower value 0.984 | locus YDR318W, strain mcm21, stronger effect = lower value 0.962 | locus YDR334W, strain swr1, stronger effect = lower value 0.984 | locus YDR335W, strain msn5, stronger effect = lower value 0.994 | locus YDR388W, stronger effect = lower value 0.986 | locus YDR392W, strain spt3, stronger effect = lower value 0.913 | locus YDR502C, strain sam2, stronger effect = lower value 0.962 | locus YEL003W, strain gim4, stronger effect = lower value 0.975 | locus YEL037C, strain rad23, stronger effect = lower value 0.991 | locus YEL061C, strain CIN8 (second series), stronger effect = lower value 0.98 | locus YEL061C, strain CIN8, stronger effect = lower value 0.989 | locus YER015W, strain faa2, stronger effect = lower value 0.98 | locus YER016W, strain bim1, stronger effect = lower value 0.984 | locus YER110C, stronger effect = lower value 0.947 | locus YER111C, strain swi4, stronger effect = lower value 0.966 | locus YER155C, strain BEM2, stronger effect = lower value 0.994 | locus YER167W, strain BCK2, stronger effect = lower value 0.993 | locus YFR010W, strain ubp6, stronger effect = lower value 0.992 | locus YGL078C, strain dbp3, stronger effect = lower value 0.993 | locus YGL086W, strain mad1, stronger effect = lower value 0.988 | locus YGL167C, strain pmr1, stronger effect = lower value 0.977 | locus YGL173C, strain kem1, stronger effect = lower value 0.971 | locus YGL227W, strain vid30, stronger effect = lower value 0.969 | locus YGL240W, strain doc1, stronger effect = lower value 0.938 | locus YGL248W, strain PDE1, stronger effect = lower value 0.997 | locus YGL253W, strain hxk2, stronger effect = lower value 0.979 | locus YGR078C, strain PAC10, stronger effect = lower value 0.984 | locus YGR135W, strain pre9, stronger effect = lower value 0.962 | locus YGR229C, strain SMI1, stronger effect = lower value 1.03 | locus YGR252W, strain gcn5, stronger effect = lower value 1.02 | locus YHR013C, strain ard1, stronger effect = lower value 1.02 | locus YHR027C, strain rpn1, stronger effect = lower value 0.997 | locus YHR030C, strain SLT2, stronger effect = lower value 0.993 and 1.04 | locus YHR079C, strain IRE1 (second series), stronger effect = lower value 0.961 | locus YHR079C, strain IRE1, stronger effect = lower value 1.02 | locus YHR094C, strain hxt1, stronger effect = lower value 0.99 | locus YHR129C, strain ARP1, stronger effect = lower value 0.999 | locus YHR142W, strain chs7, stronger effect = lower value 0.954 | locus YHR200W, strain rpn10, stronger effect = lower value 0.965 | locus YIL066C, strain RNR3, stronger effect = lower value 1 | locus YIL073C, strain SPO22, stronger effect = lower value 0.991 | locus YIL125W, strain kgd1, stronger effect = lower value 0.984 | locus YIR030C, strain dcg1, stronger effect = lower value 0.972 | locus YJL092W, strain hpr5, stronger effect = lower value 0.978 | locus YJL095W, strain BCK1 (second series), stronger effect = lower value 0.996 | locus YJL095W, strain BCK1, stronger effect = lower value 0.971 and 1.02 | locus YJL115W, strain asf1, stronger effect = lower value 0.987 | locus YJL129C, strain trk1, stronger effect = lower value 0.965 | locus YJL134W, strain LCB3, stronger effect = lower value 0.999 | locus YJL154C, strain vps35, stronger effect = lower value 0.98 | locus YJL164C, strain tpk1, stronger effect = lower value 0.969 | locus YJL166W, strain qcr8, stronger effect = lower value 0.972 | locus YJL168C, strain set2, stronger effect = lower value 0.986 | locus YJL187C, strain SWE1 (second series), stronger effect = lower value 0.998 | locus YJL187C, strain SWE1, stronger effect = lower value 0.982 | locus YJR043C, strain POL32, stronger effect = lower value 0.966 | locus YJR066W, strain TOR1, stronger effect = lower value 0.965
active: locus YER155C, strain BEM2 (second series), stronger effect = lower value 0.858
